Most compounds without a hit are left out; they make up all but 11% or so of the library.
USP17 inh – human USP17-like deubiquitinase inhibition. inhibition, % at 50 µM. 6.5% of 47,000 active. purified USP17, Ub-rhodamine cleavage fluorescence, 3 h. AID 1645855. A8MUK1
USP28 inh – blocks human USP28 ubiquitin-rhodamine cleavage; 3% of 47,000 active; Q96RU2; purified USP28, Ub-rhodamine cleavage fluorescence, 30 min; inhibition, % at 25 µM
USP30 block – human USP30 deubiquitinase inhibition; purified USP30, Ub-rhodamine cleavage fluorescence; inhibition, % at 25 µM; 5.3% of 47,000 active; AID 1645860
Target sequence (Q70CQ3 whole entry, looked up): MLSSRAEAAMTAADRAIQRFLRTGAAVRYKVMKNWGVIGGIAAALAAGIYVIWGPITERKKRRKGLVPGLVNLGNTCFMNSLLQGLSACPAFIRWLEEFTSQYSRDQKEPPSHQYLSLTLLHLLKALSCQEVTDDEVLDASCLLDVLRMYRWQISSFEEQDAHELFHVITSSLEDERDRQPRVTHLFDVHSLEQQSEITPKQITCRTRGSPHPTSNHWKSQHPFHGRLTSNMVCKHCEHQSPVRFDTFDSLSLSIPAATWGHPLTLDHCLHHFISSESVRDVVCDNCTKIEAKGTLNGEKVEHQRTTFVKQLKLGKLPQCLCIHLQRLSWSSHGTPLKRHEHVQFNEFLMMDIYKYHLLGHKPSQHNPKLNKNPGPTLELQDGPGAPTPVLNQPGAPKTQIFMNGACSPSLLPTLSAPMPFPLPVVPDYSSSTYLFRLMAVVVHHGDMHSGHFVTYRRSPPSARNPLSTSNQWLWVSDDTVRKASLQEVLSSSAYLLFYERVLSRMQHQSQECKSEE
OTUD3 inh – human OTUD3 deubiquitinase inhibition; purified OTUD3, Ub-rhodamine fluorescence, 2 h; AID 1645858; inhibition, % at 25 µM; 0.7% of 47,000 active
The depositor's hits bear a star; i = inactive; x = no result shown. Rule as the data show it: active = inhibition above about 30%; inactive = the rest.

SMILES | USP17 inh | USP28 inh | USP30 block | OTUD3 inh
C/C1=C\CCC(C)C(O)CC(O)C(C)C(O)CCC(C)C(O)CC2(O)OC(CC(OC(=O)CC(=O)O)CC(O)CC(O)CC(O)C(C)C(O)/C=C/C(C)C(C(C)CCCCCCCCN=C(N)N)OC1=O)CC(O)C2O (stereo not drawn) | 2 | 51* | -42 | -26
COc1cc2oc(C)cc(=O)c2c(O)c1CO | 9 | 10 | 13 | 7
COc1ccccc1CNc1nc(-c2nnc(-c3ccccc3)o2)nc2ccccc12 | 38* | 3 | 44* | 4
CCOC(=O)c1cc2c(CSc3ccccc3)nn(C)c2s1 | 28 | 34* | 36* | 26
Cc1ccc(CNC(=O)CCCn2c(=O)c3ccccc3n(CC(=O)Nc3cc(C)[nH]n3)c2=O)cc1 | 1 | 0 | 4 | -4
O=C(CN1C(=O)c2cccc3cccc1c23)NCCSCc1cccc(Cl)c1 | 3 | -7 | -19 | -12
O=C(Cn1c(=O)n(Cc2ccc3c(c2)OCO3)c(=O)c2ccccc21)c1ccccc1 | 23 | 12 | 36* | 9
Cc1ccc2cc(CCNC(=O)c3cccc(Br)c3)c(=O)[nH]c2c1 | 67* | -11 | -1 | -7
Cc1cc(-c2cccc(S(=O)(=O)N3CCOCC3)c2)n2c(nc3ccccc32)c1C#N | -101 | -233 | i | -176
COc1ccc(-n2nnc(C(=O)Nc3cccc(Cl)c3)c2C)cc1 | 5 | 8 | 12 | 9
COc1ccc(CC(=O)N2CCCC2c2cc(C)no2)cc1 (stereo not drawn) | x | -6 | -2 | -4
COc1ccccc1-n1nnc(C(=O)Nc2ccc(Oc3ccccc3)cc2)c1C | 6 | 52* | 14 | 8
O=C(c1cn(-c2cccc(Cl)c2)nn1)N1CCSCC1 | -2 | -6 | -4 | 0
COc1ccc(-c2nc(Cn3c(=O)n(C(C)C)c(=O)c4ccccc43)c(C)o2)cc1 | 11 | 9 | 6 | 6
Cc1ccc(S(=O)(=O)N2CCN(c3cc(-c4ccncc4)[nH]n3)CC2)cc1 | x | 13 | 9 | 4
O=C(CSc1ncnc2c1cnn2-c1ccccc1)Nc1ccccc1-c1ccccc1 | 13 | 11 | 31* | 23
CCOc1ccc(Nc2nc3ccccc3nc2Nc2cc(C)nn2-c2ccc([N+](=O)[O-])cc2)cc1 | 42* | 8 | 11 | -1
O=C(Nc1ccccc1F)NC1CCN(c2ccc(F)cc2)C1=O (stereo not drawn) | 51* | 26 | 80* | 16
Cc1cccc(NC(=O)Cc2nnc(-c3ccc4ncccc4c3)o2)c1 | -5 | -7 | -28 | -18
COc1ccc2[nH]c3c(c2c1)CCN1C(=O)N(c2cccc4ccccc24)C(=O)[C@]31C | 9 | 11 | 0 | 5
COc1cc(Cl)c(C)cc1NC(=O)c1nc(-c2ccncc2)no1 | 40* | 14 | 34* | 11
Fc1ccc(Nc2nc(CN3CCOCC3)nc3sc4c(c23)CCCC4)cc1 | 1 | -6 | -5 | -8
Cc1ccc2nc(CN(C)c3ccccc3)cc(=O)n2c1 | 36* | -5 | -136 | -2
COCCCn1c(C(=O)Nc2ccccc2OC)cc2c(=O)n3ccccc3nc21 | 77* | 7 | 35* | 5
O=C(NCCCN1CCCC1)c1cccc(Cl)c1 | -11 | -8 | -10 | -7
SMILES | USP17 inh | USP28 inh | USP30 block | OTUD3 inh
Cc1ccc(S(=O)(=O)N2CCC3(CC2)NCCN=C3NC2CCCC2)cc1 | 14 | 3 | 1 | 13
O=c1oc2ccccc2c(N2CCN(c3ccccn3)CC2)c1CN1CCCC1 | -8 | -14 | -6 | -4
CSc1ccc(CNCc2c(C(=O)O)n(Cc3ccccc3)c3cc(C)ccc23)cc1 | 24 | 44* | 58* | 14
CCn1c(=O)c2nscc2n(CC(=O)NCc2ccccc2Cl)c1=O | -12 | -34 | -54 | -23
O=C(NCc1ccc(F)cc1)c1cccc(Nc2nc3ccccc3n3cnnc23)c1 | 72* | 75* | 80* | 67*
COc1ccc(-n2c3c(c(=O)[nH]c2=O)CN(C2CCCC2)CN3)cc1 | 5 | 11 | 22 | 6
Cc1cc(C)cc(NC(=O)CCS(=O)(=O)c2ccc3c(c2)CC(=O)N3C)c1 | 3 | 8 | -10 | 8
Cc1cccc(/C=C/c2nc3ccc([N+](=O)[O-])cc3s2)c1 | 43* | -10 | -59 | -11
Cc1cc(N2CCN(c3ccc([N+](=O)[O-])cc3)CC2)nc2cc3c(cc12)CCC3 | 30* | 11 | 21 | 2
CCN(CC)c1cc(C)c2cc(NC(=O)c3ccncc3)ccc2n1 | -17 | 71* | -20 | -15
CCN(CC)c1ccc(NC(=O)c2cnn3c(C(F)F)cc(-c4ccc(OC)cc4)nc23)cc1 | 16 | 11 | 14 | 8
CN(C)CC(=O)N1CCC2(CCc3ccccc32)CC1 | 17 | 9 | 20 | 5
Cc1cc(N2CCN(c3ncccn3)CC2)nc2ccc(NC(=O)/C=C/c3ccccc3Cl)cc12 | 51* | 40* | 10 | 12
O=c1cc(CN2CCN(C3CCCCC3)CC2)cc[nH]1 | -20 | -18 | -56 | -13
COc1ccc(Nc2nc(C(=O)NCc3ccc4c(c3)OCO4)cc3occc23)cc1 | 63* | 25 | -37 | -2
NC(=O)c1ccccc1NCc1cc(=O)n2cc(Cl)ccc2n1 | 4 | -32 | -137 | -29
O=C(CCCn1c(=O)[nH]c2ccc(Br)cc2c1=O)N1CCc2ccccc2C1 | 9 | 23 | 31* | 6
CCCn1c(NC(=O)Cc2coc3cc(OC)ccc23)nc2ccccc21 | 9 | -21 | -88 | -20
COc1cc(O)cc2c1C(=O)OC(C)CCCCCCC2 (stereo not drawn) | 40* | 24 | 37* | 6
Cc1ccccc1C(C)NC(=O)c1cccc2ncccc12 (stereo not drawn) | -25 | -24 | -79 | -22
COc1cccc(CN2CCCC(C(=O)N3CCc4ccccc4C3)C2)c1 (stereo not drawn) | 8 | 28 | 17 | 20
COc1ccc2nc(C(=O)NCc3ccccc3)cn2n1 | -11 | -15 | -13 | -5
CNc1ncc(C(=O)c2ccc(Br)cc2)s1 | 47* | 3 | 39* | 4
Cc1ccc(NC(=O)Cn2cc(S(=O)(=O)N3CCCCC3)ccc2=O)cc1 | 12 | 20 | 44* | 17
COc1ccc2c(c1)c(C(=O)CSc1nc(C)nc3c1oc1ccccc13)c(C)n2C | 23 | 1 | 28 | 10
Cc1nnc2ccc(-c3ccc(NS(=O)(=O)c4ccccc4F)cc3)nn12 | 43* | 17 | 23 | 12
COc1cccc(CNC(=O)c2cnc3sc4c(n3c2=O)CCC4)c1 | -9 | -1 | -55 | 1
O=C(NCc1ccccc1F)c1c(O)c2cnn(Cc3ccccc3)c2[nH]c1=O | 32* | 11 | 1 | 7
CC(C)N(Cc1cc(=O)[nH]c2ccccc12)C(=O)c1ccc(C(C)(C)C)cc1 | 6 | 34* | 16 | -3

Assay outcomes as filed in PubChem BioAssay.
